Data on 35 compounds can be found in the supplement of paper PMC13380429.

Values without a mark were called inactive.

The first test deals with Vero E6 infected with SARS-CoV-2. In words: inhibition of SARS-CoV-2 cytopathic effect; higher = more antiviral protection, active = above 15. Conditions: 833.33 nM; 48 h. For orientation: Damage to the host cells serves as the signal in cytopathic effect assays.
For the compound `C1CCN2C[C@@H]3C[C@@H](CN4CCCC[C@@H]34)[C@H]2C1` [sparteine-sulfate], the “inhibition of SARS-CoV-2 cytopathic effect” value (“inhibition” below) is 1.05%.

Take `Oc1c(I)cc(I)c(O)c1I` [riodoxol]: the “inhibition” value is -2.42%.

As to `Nc1ccc(S(=O)(=O)c2ccc(N)cc2)cc1` [dapsone], the “inhibition” value is 11.1%.

Turning to `CCCCC/C=C\C/C=C\C/C=C\C/C=C\CCCC(=O)Nc1ccc(O)cc1`, the “inhibition” value is 0.42%.

With `Cc1ccc(-c2cc(C(F)(F)F)nn2-c2ccc(S(N)(=O)=O)cc2)cc1` [celecoxib], the “inhibition” value is 1.62%.

For the compound `C=CC(=O)O` [acrylate], the “inhibition” value was 4.25%.

For `CCOC(=O)c1c(C)n(C)c2ccc(O)cc12` [mecarbinate], the “inhibition” value is -2.4%.

The same test, now with this note: 10000 nM; 48 h.
In the case of `O=Nc1c(-c2c(O)[nH]c3cc(Br)ccc23)[nH]c2ccccc12` [GSK-3-inhibitor-IX], the “inhibition” value was -4.11%.

For the compound `O=c1[nH]c2ccccc2c(=O)n1CCCN1CCN(c2ccccc2)CC1` [pelanserin], the “inhibition” value was 0.03%.

Take `C[C@]12C=CC(=O)C=C1CC[C@@H]1[C@@H]2[C@@H](O)C[C@@]2(C)[C@H]1CC[C@]2(O)C(=O)COC(=O)CCC(=O)O` [prednisolone-hemisuccinate]: the “inhibition” value is 1.85%.

On to `CC(O)(P(=O)(O)O)P(=O)(O)O` [etidronic-acid], for which the “inhibition” value was 0.13%.

Regarding `COC(=O)[C@@]12OC[C@]34[C@H]([C@@H](O)[C@@H]1O)[C@@]1(C)CC(=O)C(O)=C(C)[C@@H]1C[C@H]3OC(=O)[C@H](OC(=O)/C=C(\C)C(C)C)[C@@H]24` [bruceantin], the “inhibition” value is -16.1%.

On to `COc1cn(-c2ccc(-n3cccn3)cc2F)nc(-c2ccnn2-c2ccccc2)c1=O`, for which the “inhibition” value is 0.75%.

Regarding `O=C(O)c1ccc2nc(-c3cc(Cl)cc(Cl)c3)oc2c1` [tafamidis-meglumine], the “inhibition” value was 0.08%.

Turning to `CC(C)NC[C@@H](O)COc1ccccc1-n1cccc1` (racemic) [isamoltane], the “inhibition” value is -0.73%.

On to `O=c1ccc2ccc(OCCCCN3CCN(c4cccc5sccc45)CC3)cc2[nH]1` [brexpiprazole], for which the “inhibition” value is -8.91%.

For `COC(=O)Nc1nc2cc(C(=O)c3ccc(F)cc3)ccc2[nH]1` [flubendazole], the “inhibition” value is -2.34%.

With `CC1CCN(C(c2ccc(F)cc2)c2ccc(C(C)C(=O)O)cc2-c2ccc(C(F)(F)F)cc2)CC1` (stereo not given), the “inhibition” value is -6.62%.

For `O=C(O)c1c(Sc2ccccc2)c2cc(Cl)ccc2n1Cc1ccc(Cl)cc1`, the “inhibition” value is 1.7%.

Turning to `O=C(COP(=O)(O)O)[C@@H](O)[C@H](O)[C@H](O)COP(=O)(O)O` [fosfructose], the “inhibition” value is -1.68%.

Take `COc1cc(-n2cnc3cc(-c4ccc(Cl)cc4)sc3c2=O)ccc1OCCN1CCCC1`: the “inhibition” value is 49.9% (active).

With `CN(C)Cc1ccc(S(=O)(=O)n2ccc(/C=C/C(=O)NO)c2)cc1` [resminostat], the “inhibition” value was -24.5%.

As for `CN=C(N)NCCC[C@H](N)C(=O)O` [L-monomethylarginine], the “inhibition” value is -1.85%.

As for `c1ccc(-c2ccc(C(c3ccccc3)n3ccnc3)cc2)cc1` (stereo not given) [bifonazole], the “inhibition” value is 15.4% (active).

With `CC/C=C\C/C=C\C/C=C\C/C=C\C/C=C\C/C=C\CCC(=O)OCC` [doconexent-ethyl-ester], the “inhibition” value is 0.36%.

For the compound `O=S(=O)(c1cccc2cnccc12)N1CCCNCC1` [fasudil], the “inhibition” value was -5.91%.

As for `CN1C(=O)C[C@@H](C(=O)N[C@@H](Cc2c[nH]cn2)C(=O)N2CCC[C@H]2C(N)=O)NC1=O` [taltirelin], the “inhibition” value was 4.65%.

For the compound `CCC1(CC)C(=O)C=CNC1=O` [pyrithyldione], the “inhibition” value is -4.46%.

Consider `O=c1c(-c2ccc(O)cc2)coc2cc(O)cc(O)c12` [genistein], for which the “inhibition” value is -1.82%.

`COc1cc(Br)c(S(=O)(=O)Nc2ccc(Cl)c(O[C@@H]3CCN(C)C3)c2)cc1OC`: the “inhibition” value was -0.58%.

Consider `CCCSc1ccc2[nH]c(NC(=O)OC)nc2c1` [albendazole], for which the “inhibition” value was 2.97%.

For `N#C/C(=C\c1ccc(O)c(O)c1)C(=O)NCCCc1ccccc1`, the “inhibition” value is 0.75%.

Regarding `CCOC(=O)c1ccc(N(C)c2csc(-c3ccccc3)n2)cc1` [neuropathiazol], the “inhibition” value is 2.67%.

Regarding `CC(C)NC(=N)NC(=N)Nc1ccc(Cl)cc1` [proguanil], the “inhibition” value was -5.67%.

`c1ccc2c(Oc3nc(Nc4ccc(N5CCOCC5)cc4)c4ncn(C5CCCCC5)c4n3)cccc2c1` [purmorphamine]: the “inhibition” value is -5.44%.
